# Source: PubChem BioAssay
# Hits are enriched below; roughly 2.4% of the tested compounds scored in any of these assays.
# A549 tox-1 – kills or reduces viability of A549 cells in Nrf2 counter-screen | 390,000 tested, 0.16% active | Potency, µM (highest dose often 46 µM), for the others: at the top dose activity change, negative = cytotoxicity, usual class: inhibitors | A549 ARE-Fluc cells, CellTiter-Fluor viability, 18-24 h; further: on the % scale 0 is the no-effect control and ±100 the full control effect
#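 A549 ARE_Fluc cells in 5% FBS OPTI-MEM were exposed to compounds in concentration-response for 18-24 h at 37 deg C. Viability was read by CellTiter-Fluor fluorescence (Ex 405/Em 525) after 30 min, before the luciferase read.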
# Nrf2 inh – blocks Nrf2 signaling; A549 ARE-Fluc reporter, luciferase luminescence, 18-24 h; Potency, µM (doses to about 46 µM), for the others: at the top dose activity change, negative = inhibition, usual class: inhibitors; 360,000 tested, 2.1% active; further: on the % scale 0 is the no-effect control and ±100 the full control effect; nearly all actives have a fitted effect of over 60% in size
#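 Nrf2 function is reported as luminescence of an ARE-controlled luciferase in A549 cells. Compounds were tested at several concentrations, and a CellTiter-Fluor read on the same wells flagged cytotoxicity.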
# Nrf2 ARE act – activates Nrf2 signaling; AREc32 ARE-luciferase reporter (MCF7-derived line), luminescence, 24 h; Potency, µM (highest dose often 46.1 µM), for the others: top-dose activation, hits mostly activators; 410,000 tested, 0.31% active; further: % of control where 0% means no effect; nearly all actives have a fitted effect of over 65% in size
#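 AREc32_Fluc, 1000 cells/well, OPTI-MEM + 5% FBS, o/n 37 deg C 5% CO2; 23 nL cpd by pin tool, 24 hr; Steady-Glo 30 min RT, luminescence.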
# PINK1 expr mod – PINK1 expression modulation | PINK1 immunofluorescence, high-content cytometry, 24 h | Potency, µM (doses to about 76.6 µM), inactives show top-dose activation (PINK1 increase), most hits filed as activators | 410,000 tested, 0.2% active; active means well fitted activation curve with a large enough effect; inconclusive means small, poorly fitted or top-dose-only effect; cell line not stated here; further: % of control where 0% means no effect; nearly all actives have a fitted effect of over 65% in size
#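 Readout is PINK1 immunofluorescence, quantified alongside mitochondrial, cell and nuclear markers by laser-scanning microplate cytometry. Cells from a stable line were exposed to compound titrations (5 concentrations) for 24 hours, with CCCP controls.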
# Epigenetic derep – derepresses silenced GFP reporter in murine cells | murine LDR cells, GFP reporter derepression, 30 h | Potency, µM (top dose mostly 53.9 µM), for the others: at the top dose GFP activation, most hits filed as activators | 280,000 tested, 0.2% active; further: % of control where 0% means no effect; nearly all actives have a fitted effect of over 60% in size
#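 Derepression of a silenced CMV-GFP reporter in murine LDR cells is scored by enumerating GFP-positive cells with a laser-scanning microplate cytometer after 30 hours of treatment at 37 C.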
# FLuc enzyme inh – blocks purified firefly luciferase in Nrf2 counterscreen. AID 720522. 1,400 tested, 4% active. Potency, µM (top dose mostly 57.5 µM), without a hit: at the highest dose activity change, negative = inhibition, usual class: inhibitors. purified firefly luciferase, luminescence inhibition. shares compounds with Nrf2 inh; further: on the % scale 0 is the no-effect control and ±100 the full control effect; nearly all actives have a fitted effect of over 65% in size
# Target sequence (P08659 whole entry, looked up): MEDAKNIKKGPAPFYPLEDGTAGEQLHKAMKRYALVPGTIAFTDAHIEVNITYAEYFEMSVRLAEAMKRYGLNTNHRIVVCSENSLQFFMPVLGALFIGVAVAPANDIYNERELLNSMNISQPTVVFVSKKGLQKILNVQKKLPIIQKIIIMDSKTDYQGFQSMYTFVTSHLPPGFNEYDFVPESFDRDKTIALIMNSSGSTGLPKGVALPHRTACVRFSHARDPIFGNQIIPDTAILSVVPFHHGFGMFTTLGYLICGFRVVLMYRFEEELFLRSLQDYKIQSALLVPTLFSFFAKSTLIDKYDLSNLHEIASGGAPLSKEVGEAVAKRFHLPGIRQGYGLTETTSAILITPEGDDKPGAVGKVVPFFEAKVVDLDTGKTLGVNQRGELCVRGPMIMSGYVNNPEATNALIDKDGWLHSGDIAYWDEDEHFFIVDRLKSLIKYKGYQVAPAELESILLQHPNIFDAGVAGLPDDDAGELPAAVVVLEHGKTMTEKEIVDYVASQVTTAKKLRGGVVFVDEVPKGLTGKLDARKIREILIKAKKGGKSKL
# A549 tox-2 – A549 cytotoxicity, Nrf2 inhibitor counterscreen. shares compounds with Nrf2 inh. A549 ARE-Fluc cells, cytotoxicity counterscreen. Potency, µM (top dose mostly 46.1 µM), inactives show top-dose activity change, negative = cytotoxicity, most hits filed as inhibitors. 1,400 tested, 2% active;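 further: cells exposed to compounds for 18 to 24 hours; on the % scale 0 is the no-effect control and ±100 the full control effect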
# ARE-Fluc inh – Nrf2 inhibition confirmed, A549 ARE-luciferase; shares compounds with Nrf2 inh; A549 ARE-firefly luciferase reporter, luminescence; Potency, µM (highest dose often 46.1 µM), for the others: top-dose activity change, negative = inhibition, actives largely listed as inhibitors; 1,400 tested, 74% active; further: on the % scale 0 is the no-effect control and ±100 the full control effect; nearly all actives have a fitted effect of over 65% in size
# The depositor's hits bear a star; ? = inconclusive; / = no result given; [ ] = another dose, or the depositor's remark. Unless noted, the call rests on the fitted dose curve; in most records, active means well fitted curve in the direction sought with a large enough effect; inconclusive means small, poorly fitted or top-dose-only effect, or another doubt; inactive means no such curve, though single readings can be large; an effect the other way counts as inactive or inconclusive. Potency means the concentration at half of the fitted maximal effect.
SMILES,A549 tox-1,Nrf2 inh,Nrf2 ARE act,PINK1 expr mod,Epigenetic derep,FLuc enzyme inh,A549 tox-2,ARE-Fluc inh
O=C(Nc1cccc(S(=O)(=O)Nc2ccc(Cl)cc2)c1)c1ccccn1,?,8.2µM*,0%,2%,/,-9%,4%,/
CSc1ccc(CN(C)Cc2cc(=O)oc3c(C)c(C)ccc23)cc1,9%,?,0%,-1%,/,/,/,/
C/C(Cl)=C\Cn1c(NCCc2ccccc2)nc2c1c(=O)n(C)c(=O)n2C,-16%,2.9µM*,0%,1%[38.3 µM],-1%,1%,-11%,7.3µM*
Nc1ccc(Oc2ccccc2-c2ccccc2)cc1,9%,9.2µM*,-2%,6%,/,?,2%,8.2µM*
CC(C)CCOc1cccc(OCC(=O)Nc2ccncc2)c1,1%,9.2µM*,3%,20%,/,-17%,-4%,3.7µM*
CCC(C)NC(=O)C1CCN(C(=O)c2cc3sccc3n2Cc2ccc(Cl)cc2)CC1 (configuration not stated),?,2.3µM*,-1%,1%,0%,1%,?,6.5µM*
Cc1cccc(C)c1NC(=O)CN(C)C(=O)c1cccc(S(=O)(=O)N2CCN(c3ccc(F)cc3)CC2)c1,?,5.2µM*,0%,2%,/,5%,-17%,9.2µM*
COc1ccc(NS(=O)(=O)c2ccc(OC)c(N(C)S(=O)(=O)c3ccc(Cl)cc3)c2)cc1,?,7.3µM*,6%,-3%[38.3 µM],-1%,-10%,?,8.2µM*
CCOc1ccc(NC(=O)CC2C(=O)N(c3ccc(F)cc3)C(=O)N2CCc2sccc2C)cc1 (configuration not stated),-22%,?,6%,0%,-1%,/,/,/
CCCCCCc1cc2cc(C(=O)Nc3cccc(OC)c3)c(=O)oc2cc1O,-9%,10%,0%,?,-1%,/,/,/
Cc1ccc(NC(=O)CC(=O)Nc2ccc(C)cc2C)c(C)c1,-2%,14%,-1%,2%,/,/,/,/
CCOC(=O)c1c(C)nc2c(c1-c1cc(OC)ccc1OC)C(=O)c1ccccc1-2,-6%,1%,2%,/,-3%,/,/,/
CC(=O)N1c2ccc(S(=O)(=O)NCC3CCC(C(=O)NC4CCCCC4C)CC3)cc2CC1C (configuration not stated),2%,?,0%,-1%,/,/,/,/
O=C(CC(=O)Nc1ccccc1C(F)(F)F)Nc1ccccc1C(F)(F)F,4%,17%,0%,0%,/,/,/,/
Nc1cc(S(=O)(=O)N2CCOCC2)ccc1Oc1cccc(Br)c1,-18%,8.2µM*,3%,4%,/,0%,-1%,8.2µM*
O=S(=O)(c1ccc2c(c1)OCCO2)N1CCN(S(=O)(=O)c2cccc3cccnc23)CC1,9%,12%,/,/,/,/,/,/
Cc1cc(C[n+]2ccccc2)c2nsnc2c1,-13%,?,0%,/,0%,0%,-11%,2.6µM*
CN(Cc1ccco1)C(=O)c1cc(NC(=O)C2CCC2)c2c(c1)nc(-c1ccncc1)n2C,/,/,/,0%,/,/,/,/
CCCC(=O)N1CCc2cc(OC)c(OC)cc2C1COc1ccc2c(C)cc(=O)oc2c1 (configuration not stated),2%,-1%[9.27 µM],0%,1%,1%,/,/,/
